Targets with a hit are over-represented here; the source holds about 7,900 in all. About 0.6% of all pairs of compound and target were hits. Values without a mark were called inactive.

Sequence of UniProt Q9H269 (Q9H269 whole entry, looked up): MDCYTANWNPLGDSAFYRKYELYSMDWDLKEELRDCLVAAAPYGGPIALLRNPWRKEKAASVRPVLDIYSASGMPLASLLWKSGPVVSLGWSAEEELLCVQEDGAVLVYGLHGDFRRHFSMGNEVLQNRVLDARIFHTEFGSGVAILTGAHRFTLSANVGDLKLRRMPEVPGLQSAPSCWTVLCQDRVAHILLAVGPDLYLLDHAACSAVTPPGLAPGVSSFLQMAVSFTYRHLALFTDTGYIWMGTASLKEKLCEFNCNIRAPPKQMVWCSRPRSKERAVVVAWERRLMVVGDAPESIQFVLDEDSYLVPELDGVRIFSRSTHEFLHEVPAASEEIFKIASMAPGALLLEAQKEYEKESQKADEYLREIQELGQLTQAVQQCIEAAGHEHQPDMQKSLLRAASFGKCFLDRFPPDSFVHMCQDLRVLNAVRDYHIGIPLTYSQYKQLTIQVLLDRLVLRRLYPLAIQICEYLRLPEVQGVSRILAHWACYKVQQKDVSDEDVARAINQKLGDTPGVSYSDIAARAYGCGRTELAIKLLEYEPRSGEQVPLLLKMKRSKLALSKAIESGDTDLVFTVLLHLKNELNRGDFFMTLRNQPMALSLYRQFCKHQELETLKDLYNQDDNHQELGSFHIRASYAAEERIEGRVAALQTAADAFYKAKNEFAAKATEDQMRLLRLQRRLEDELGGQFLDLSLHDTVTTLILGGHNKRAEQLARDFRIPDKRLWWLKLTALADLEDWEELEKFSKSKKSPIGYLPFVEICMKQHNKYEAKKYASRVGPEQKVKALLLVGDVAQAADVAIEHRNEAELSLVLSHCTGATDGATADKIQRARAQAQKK
Sequence of UniProt Q9Y2L5 (Q9Y2L5 whole entry, looked up): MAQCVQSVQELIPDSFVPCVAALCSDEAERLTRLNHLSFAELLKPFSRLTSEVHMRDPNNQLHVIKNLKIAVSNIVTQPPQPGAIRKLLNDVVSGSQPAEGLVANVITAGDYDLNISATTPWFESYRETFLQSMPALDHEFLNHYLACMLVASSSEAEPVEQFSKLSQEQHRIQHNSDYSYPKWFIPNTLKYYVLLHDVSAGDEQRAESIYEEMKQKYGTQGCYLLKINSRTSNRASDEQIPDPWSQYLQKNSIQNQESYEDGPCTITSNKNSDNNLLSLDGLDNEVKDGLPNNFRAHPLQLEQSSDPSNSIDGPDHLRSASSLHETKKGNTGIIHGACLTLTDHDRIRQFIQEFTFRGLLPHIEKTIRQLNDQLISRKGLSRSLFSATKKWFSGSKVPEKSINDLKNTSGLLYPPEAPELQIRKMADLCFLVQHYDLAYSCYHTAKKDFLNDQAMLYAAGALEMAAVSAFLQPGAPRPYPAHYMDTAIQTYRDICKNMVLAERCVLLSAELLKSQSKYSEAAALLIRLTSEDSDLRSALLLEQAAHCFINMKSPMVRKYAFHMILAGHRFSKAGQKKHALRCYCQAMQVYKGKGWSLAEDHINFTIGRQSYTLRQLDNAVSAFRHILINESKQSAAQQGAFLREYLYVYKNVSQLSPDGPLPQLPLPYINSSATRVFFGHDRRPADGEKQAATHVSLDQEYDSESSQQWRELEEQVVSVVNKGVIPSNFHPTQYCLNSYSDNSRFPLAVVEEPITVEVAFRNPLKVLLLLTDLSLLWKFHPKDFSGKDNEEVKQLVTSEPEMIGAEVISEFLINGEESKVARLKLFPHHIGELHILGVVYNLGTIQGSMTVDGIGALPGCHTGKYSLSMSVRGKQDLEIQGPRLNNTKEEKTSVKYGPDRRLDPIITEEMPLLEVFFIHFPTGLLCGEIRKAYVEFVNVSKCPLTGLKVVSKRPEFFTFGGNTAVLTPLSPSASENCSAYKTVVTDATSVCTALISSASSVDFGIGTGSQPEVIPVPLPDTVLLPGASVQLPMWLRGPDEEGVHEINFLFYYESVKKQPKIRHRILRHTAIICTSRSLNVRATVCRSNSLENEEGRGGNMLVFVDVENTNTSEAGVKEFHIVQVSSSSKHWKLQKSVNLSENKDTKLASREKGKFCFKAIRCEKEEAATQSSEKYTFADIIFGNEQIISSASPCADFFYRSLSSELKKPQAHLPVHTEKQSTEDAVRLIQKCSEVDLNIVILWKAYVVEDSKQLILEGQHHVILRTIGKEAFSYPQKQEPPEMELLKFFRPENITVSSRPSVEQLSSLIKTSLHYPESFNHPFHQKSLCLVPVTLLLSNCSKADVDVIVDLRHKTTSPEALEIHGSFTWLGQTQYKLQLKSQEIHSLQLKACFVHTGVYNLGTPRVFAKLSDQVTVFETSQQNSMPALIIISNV
Sequence of UniProt Q9BVJ6 (Q9BVJ6 whole entry, looked up): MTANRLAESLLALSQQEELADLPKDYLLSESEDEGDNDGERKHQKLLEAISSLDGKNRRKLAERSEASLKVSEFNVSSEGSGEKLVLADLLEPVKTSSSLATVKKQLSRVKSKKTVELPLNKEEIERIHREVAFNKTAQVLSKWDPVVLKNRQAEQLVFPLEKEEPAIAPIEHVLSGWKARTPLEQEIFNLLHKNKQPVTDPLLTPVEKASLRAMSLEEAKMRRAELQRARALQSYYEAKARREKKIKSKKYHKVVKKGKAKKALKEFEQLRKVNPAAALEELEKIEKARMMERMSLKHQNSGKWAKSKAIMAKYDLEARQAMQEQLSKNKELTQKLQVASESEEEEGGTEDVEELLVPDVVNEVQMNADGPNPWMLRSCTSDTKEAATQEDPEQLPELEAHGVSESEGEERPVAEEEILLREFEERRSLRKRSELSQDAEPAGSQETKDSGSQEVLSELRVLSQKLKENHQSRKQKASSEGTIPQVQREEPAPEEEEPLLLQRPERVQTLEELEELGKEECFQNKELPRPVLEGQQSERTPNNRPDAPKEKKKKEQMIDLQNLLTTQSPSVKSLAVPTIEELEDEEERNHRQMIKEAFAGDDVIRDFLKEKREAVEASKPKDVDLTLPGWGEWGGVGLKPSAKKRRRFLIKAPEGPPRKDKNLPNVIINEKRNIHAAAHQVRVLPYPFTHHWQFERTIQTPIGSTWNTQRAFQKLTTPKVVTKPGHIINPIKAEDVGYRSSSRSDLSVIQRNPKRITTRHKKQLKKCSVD
Sequence of UniProt P54578 (P54578 whole entry, looked up): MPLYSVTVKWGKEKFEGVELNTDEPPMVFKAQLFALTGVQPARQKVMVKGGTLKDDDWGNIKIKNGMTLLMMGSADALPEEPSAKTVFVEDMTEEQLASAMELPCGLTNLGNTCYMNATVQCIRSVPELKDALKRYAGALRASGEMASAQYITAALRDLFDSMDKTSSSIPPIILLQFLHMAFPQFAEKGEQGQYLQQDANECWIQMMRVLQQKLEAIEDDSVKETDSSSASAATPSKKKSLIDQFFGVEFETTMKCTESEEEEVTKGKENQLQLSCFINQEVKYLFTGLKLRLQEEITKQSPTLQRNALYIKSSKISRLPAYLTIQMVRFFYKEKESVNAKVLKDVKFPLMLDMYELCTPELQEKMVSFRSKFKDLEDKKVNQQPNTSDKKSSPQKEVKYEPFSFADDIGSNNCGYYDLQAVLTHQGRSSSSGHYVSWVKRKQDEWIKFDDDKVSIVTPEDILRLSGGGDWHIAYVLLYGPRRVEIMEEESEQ
Sequence of UniProt Q969X6 (Q969X6 whole entry, looked up): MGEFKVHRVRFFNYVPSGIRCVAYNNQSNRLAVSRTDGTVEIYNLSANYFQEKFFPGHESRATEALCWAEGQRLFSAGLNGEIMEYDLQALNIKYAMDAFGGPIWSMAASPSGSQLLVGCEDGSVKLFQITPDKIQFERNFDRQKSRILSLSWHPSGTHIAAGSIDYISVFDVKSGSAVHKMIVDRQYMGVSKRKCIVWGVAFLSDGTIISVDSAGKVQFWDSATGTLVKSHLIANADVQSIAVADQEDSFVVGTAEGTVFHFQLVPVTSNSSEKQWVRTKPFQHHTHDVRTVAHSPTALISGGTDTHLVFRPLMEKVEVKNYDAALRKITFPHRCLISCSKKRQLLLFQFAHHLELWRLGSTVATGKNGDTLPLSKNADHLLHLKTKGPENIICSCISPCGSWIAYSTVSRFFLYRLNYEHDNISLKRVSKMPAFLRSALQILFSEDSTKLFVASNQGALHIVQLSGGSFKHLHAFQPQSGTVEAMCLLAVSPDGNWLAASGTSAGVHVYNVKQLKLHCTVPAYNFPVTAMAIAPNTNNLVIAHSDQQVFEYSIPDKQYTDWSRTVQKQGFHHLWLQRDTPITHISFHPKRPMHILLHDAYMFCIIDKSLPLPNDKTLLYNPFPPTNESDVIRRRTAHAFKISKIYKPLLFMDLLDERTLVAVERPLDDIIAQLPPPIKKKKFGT
Sequence of UniProt Q7Z6J8 (Q7Z6J8 whole entry, looked up): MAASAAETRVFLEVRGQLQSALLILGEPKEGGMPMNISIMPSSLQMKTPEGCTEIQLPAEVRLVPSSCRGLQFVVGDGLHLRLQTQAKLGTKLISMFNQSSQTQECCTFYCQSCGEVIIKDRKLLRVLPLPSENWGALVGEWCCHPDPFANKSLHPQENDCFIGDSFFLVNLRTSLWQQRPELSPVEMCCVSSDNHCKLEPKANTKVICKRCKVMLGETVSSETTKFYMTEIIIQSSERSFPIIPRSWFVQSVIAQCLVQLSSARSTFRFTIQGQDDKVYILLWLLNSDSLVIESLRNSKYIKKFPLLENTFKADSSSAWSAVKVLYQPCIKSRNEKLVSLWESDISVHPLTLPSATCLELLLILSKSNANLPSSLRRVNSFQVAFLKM
Sequence of UniProt Q15629 (Q15629 whole entry, looked up): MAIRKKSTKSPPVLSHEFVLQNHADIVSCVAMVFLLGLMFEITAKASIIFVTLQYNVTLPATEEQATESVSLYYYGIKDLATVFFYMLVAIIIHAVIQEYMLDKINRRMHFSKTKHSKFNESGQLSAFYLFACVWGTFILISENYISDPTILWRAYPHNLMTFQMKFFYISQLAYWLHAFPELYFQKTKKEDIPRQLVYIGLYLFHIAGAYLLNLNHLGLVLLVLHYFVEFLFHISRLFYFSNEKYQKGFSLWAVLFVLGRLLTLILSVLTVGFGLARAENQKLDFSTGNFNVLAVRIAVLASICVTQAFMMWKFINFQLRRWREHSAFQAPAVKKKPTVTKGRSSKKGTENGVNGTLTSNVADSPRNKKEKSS
Sequence of UniProt Q9UDW1 (Q9UDW1 whole entry, looked up): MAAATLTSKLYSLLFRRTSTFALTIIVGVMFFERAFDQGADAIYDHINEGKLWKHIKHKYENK

Compound in the first assay: NC(=O)c1cnc(N[C@@H]2CCCC[C@@H]2N)nc1Nc1cccc(-n2nccn2)c1
Nature of the assay: log2 fold change, soluble protein after heating vs DMSO (PISA); higher = thermal stabilisation; K562 cells, 10 uM, 30 min; active = over 0.2 and 3.5 SD of the protein, either way, in both replicates (recomputed). A digest of the protocol: (§1)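 K562 cells at 2×10^6 cells/mL were exposed to 10 μM compound for 30 min, then aliquots were heated for 3 min across 48°C-58°C, pooled, and extracted in PBS containing 0.5% NP-40 at 4°C. The supernatant after 21,000xg for 90 min was taken as soluble protein and measured by TMTpro 16plex LC-MS/MS with channel sums equalised. Thermal stability is reported relative to control samples, with values from duplicates. Fold changes are given on a log2 scale.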
For the target VTA1 (UniProt Q9NP79), the log2 fold change is 0.018.

For the target UBE4B isoform 4 (UniProt O95155), the log2 fold change is -0.055.

With USO1 isoform 2 (UniProt O60763), the log2 fold change is 0.

With VPS16 (UniProt Q9H269), the log2 fold change was -0.156.

As for WAPL isoform 3 (UniProt Q7Z5K2), the log2 fold change was -0.033.

In the case of VTI1A (UniProt Q96AJ9), the log2 fold change was 0.014.

Turning to VPS8 (UniProt Q8N3P4), the log2 fold change was -0.125.

As for UFL1 (UniProt O94874), the log2 fold change was -0.013.

On to UTP4 (UniProt Q969X6), for which the log2 fold change is 0.033.

For UTP14A (UniProt Q9BVJ6), the log2 fold change was 0.048.

Take UGGT1 (UniProt Q9NYU2): the log2 fold change is -0.025.

For the target VPS18 (UniProt Q9P253), the log2 fold change is -0.13.

In the case of UBA6, the log2 fold change was -0.065.

For the target TMEM161A (UniProt Q9NX61), the log2 fold change is 0.012.

For TNFRSF10A (UniProt O00220), the log2 fold change is -0.019.

As to TRMT61A (UniProt Q96FX7), the log2 fold change was 0.017.

In the case of TRAPPC8 (UniProt Q9Y2L5), the log2 fold change was -0.082.

UBE2S (UniProt Q16763): the log2 fold change is -0.043.

Consider UBE2E3 (UniProt Q969T4), for which the log2 fold change is -0.052.

With UCHL5 (UniProt Q9Y5K5), the log2 fold change was -0.029.

Regarding VTI1B (UniProt Q9UEU0), the log2 fold change was -0.006.

As to TNPO1 (UniProt Q92973), the log2 fold change is -0.039.

Consider UQCR10 (UniProt Q9UDW1), for which the log2 fold change is -0.043.

For TMEM87B (UniProt Q96K49), the log2 fold change is -0.062.

With USP34 (UniProt Q70CQ2), the log2 fold change was -0.08.

Regarding USP14 (UniProt P54578), the log2 fold change was -0.006.

Regarding VPS51 (UniProt Q9UID3), the log2 fold change is -0.119.

For the target UBE2J1 (UniProt Q9Y385), the log2 fold change is -0.038.

With UBE3D (UniProt Q7Z6J8), the log2 fold change was 0.012.

As to TRAM1 (UniProt Q15629), the log2 fold change was -0.073.

For TOP2A isoform 4 (UniProt P11388), the log2 fold change is 0.058.

XPNPEP3 (UniProt Q9NQH7): the log2 fold change is -0.007.

For the target TRAPPC2L (UniProt Q9UL33), the log2 fold change is -0.025.

As to XPO5 (UniProt Q9HAV4), the log2 fold change is -0.068.

Turning to WDHD1 (UniProt O75717), the log2 fold change is -0.054.

Turning to VDAC1 (UniProt P21796), the log2 fold change was 0.

Compound in the next assay: NC1(c2ccc(-c3nc4ccn5c(=O)[nH]nc5c4cc3-c3ccccc3)cc2)CCC1
Described as above. A digest of the protocol: as §1
With VTA1 (UniProt Q9NP79), the log2 fold change is -0.185.

For UBE4B isoform 4 (UniProt O95155), the log2 fold change is -0.113.

On to USO1 isoform 2 (UniProt O60763), for which the log2 fold change was -0.101.

Turning to VPS16 (UniProt Q9H269), the log2 fold change is -0.211.

Turning to WAPL isoform 3 (UniProt Q7Z5K2), the log2 fold change was -0.423 (active).

VTI1A (UniProt Q96AJ9): the log2 fold change is -0.125.

For the target VPS8 (UniProt Q8N3P4), the log2 fold change was -0.15.

Take UFL1 (UniProt O94874): the log2 fold change was -0.107.

On to UTP4 (UniProt Q969X6), for which the log2 fold change was 0.075.

With UTP14A (UniProt Q9BVJ6), the log2 fold change was 0.083.

UGGT1 (UniProt Q9NYU2): the log2 fold change was -0.06.

As to VPS18 (UniProt Q9P253), the log2 fold change is -0.216.

With UBA6, the log2 fold change was -0.14.

With TMEM161A (UniProt Q9NX61), the log2 fold change is -0.132.

TNFRSF10A (UniProt O00220): the log2 fold change was 0.06.

As for TRMT61A (UniProt Q96FX7), the log2 fold change was 0.17.

In the case of TRAPPC8 (UniProt Q9Y2L5), the log2 fold change is -0.168.

With UBE2S (UniProt Q16763), the log2 fold change is -0.033.

Consider UBE2E3 (UniProt Q969T4), for which the log2 fold change was -0.155.

UCHL5 (UniProt Q9Y5K5): the log2 fold change is -0.124.

For VTI1B (UniProt Q9UEU0), the log2 fold change was -0.084.

For the target TNPO1 (UniProt Q92973), the log2 fold change was -0.157.

As for UQCR10 (UniProt Q9UDW1), the log2 fold change is 0.076.

For TMEM87B (UniProt Q96K49), the log2 fold change is -0.266.

Take USP34 (UniProt Q70CQ2): the log2 fold change is -0.131.

On to USP14 (UniProt P54578), for which the log2 fold change is -0.161.

Take VPS51 (UniProt Q9UID3): the log2 fold change is -0.082.

UBE2J1 (UniProt Q9Y385): the log2 fold change is 0.07.

Take UBE3D (UniProt Q7Z6J8): the log2 fold change was -0.004.

TRAM1 (UniProt Q15629): the log2 fold change was -0.162.

Regarding TOP2A isoform 4 (UniProt P11388), the log2 fold change was 0.307.

For XPNPEP3 (UniProt Q9NQH7), the log2 fold change was -0.074.

TRAPPC2L (UniProt Q9UL33): the log2 fold change is -0.126.

Turning to XPO5 (UniProt Q9HAV4), the log2 fold change was -0.234 (active).

Turning to WDHD1 (UniProt O75717), the log2 fold change was -0.156.

Turning to VDAC1 (UniProt P21796), the log2 fold change is 0.008.

Values taken from the supplement of paper PMC10849652.
